Test results taken from PubChem BioAssay AID624137 (Broad Institute, 2012).
Among all 31,000 compounds or so, about 360 (1.2%) were called active. The sample holds actives, similar compounds and a random draw of the others, so the mix is not that of the screen. No rule for the calls is given here.

Target: DNA-binding protein inhibitor ID-4 (Homo sapiens) (UniProt P47928)
Assay: PubChem AID 624137;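 also: a binder raises fluorescence above local background on the spot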
Conditions: small molecule microarray, Flag-ID4 binding, fluorescence F/B

Chain of DNA-binding protein inhibitor ID-4 (Homo sapiens) (P47928 whole entry, looked up): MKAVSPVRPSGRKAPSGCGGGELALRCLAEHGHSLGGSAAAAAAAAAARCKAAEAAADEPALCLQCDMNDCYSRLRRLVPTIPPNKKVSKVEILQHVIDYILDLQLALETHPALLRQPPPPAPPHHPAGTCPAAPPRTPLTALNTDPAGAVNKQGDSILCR

Row | Compound | outcome
1 | C[C@H]1CN([C@@H](C)CO)S(=O)(=O)c2ccc(C3=CCCCC3)cc2O[C@@H]1CN(C)Cc1ccccc1 | inactive
2 | CC(C)NC(=O)N(C)C[C@@H]1Oc2c(cccc2N(C)C)C(=O)N([C@H](C)CO)C[C@@H]1C | inactive
3 | C[C@H](CO)N1C[C@H](C)[C@H](CN(C)C(=O)c2ccncc2)Oc2cc(C#CC3(O)CCCC3)ccc2S1(=O)=O | inactive
4 | C[C@@H]1CN([C@@H](C)CO)C(=O)c2cc(C#CCN(C)C)cnc2O[C@@H]1CN(C)Cc1ccccn1 | inactive
5 | COc1ccc(CN(C)C[C@H]2Oc3ccc(NC(=O)Cc4ccccc4)cc3CC(=O)N([C@@H](C)CO)C[C@@H]2C)cc1 | inactive
6 | CN(C)C(=O)C[C@H]1C=C[C@@H](NC(=O)c2ccc(F)cc2)[C@@H](CO)O1 | inactive
7 | COC(=O)c1ccccc1NC(=O)CN(c1ccc2c(c1)OCCO2)S(C)(=O)=O | inactive
8 | C[C@H](CO)N1C[C@H](C)[C@H](CN(C)Cc2ccccc2)Oc2ncc(-c3ccccc3)cc2C1=O | inactive
9 | C[C@@H]1CN([C@@H](C)CO)C(=O)c2cc(C3=CCCC3)cnc2O[C@H]1CN(C)Cc1ccccc1F | inactive
10 | C[C@@H]1CN([C@@H](C)CO)S(=O)(=O)c2ccc(C#CCN(C)C)cc2O[C@@H]1CN(C)CC1CC1 | inactive
11 | O=C(C[C@@H]1C=C[C@@H](NC(=O)C2CCC2)[C@H](CO)O1)NCC1CC1 | inactive
12 | CCn1c(SCC(=O)Nc2cc(Cl)c(Cl)cc2Cl)nnc1-c1ccccc1Cl | inactive
13 | O=C(CSc1nccc(=O)[nH]1)Nc1cccc(Br)c1 | inactive
14 | COc1ccccc1-c1ccc2c(c1)O[C@H](CN(C)C(=O)c1cccnc1)[C@@H](C)CN([C@H](C)CO)S2(=O)=O | inactive
15 | C[C@@H]1CN([C@@H](C)CO)S(=O)(=O)c2ccc(C3=CCCC3)cc2O[C@@H]1CN(C)Cc1ccncc1 | inactive
16 | CCCN(C)C[C@@H]1Oc2cc(C#CC3CCCCC3)ccc2S(=O)(=O)N([C@@H](C)CO)C[C@@H]1C | inactive
17 | CCC(=O)N[C@H]1C=C[C@@H](CC(=O)NCC2CCCCC2)O[C@H]1CO | inactive
18 | CN(C)c1ccc2c(c1)[C@H]1C[C@H](CC(=O)NCc3ccc(Cl)cc3)O[C@H](CO)[C@H]1O2 | inactive
19 | CN1CCN(C(=O)C[C@H]2CC[C@@H](NC(=O)c3ccc4c(c3)OCO4)[C@H](CO)O2)CC1 | inactive
20 | N#Cc1c(NC(=O)CCn2cnc3ccccc3c2=O)sc2c1CCCC2 | inactive
21 | CO[C@@H]1CN(C)C(=O)c2ccc(NC(=O)C3CC3)cc2OC[C@@H](C)N(CC2CCOCC2)C[C@H]1C | inactive
22 | CC(C)NC(=O)N(C)C[C@@H]1Oc2ccc(N(C)C)cc2C(=O)N([C@@H](C)CO)C[C@H]1C | inactive

Row | Compound | outcome
23 | C[C@H](CO)N1C[C@H](C)[C@@H](CN(C)Cc2ccccn2)Oc2ncc(C3=CCCC3)cc2C1=O | inactive
24 | C[C@@H]1CN([C@@H](C)CO)C(=O)Cc2cc(NC(=O)CCN3CCOCC3)ccc2O[C@@H]1CN(C)C(=O)Nc1cccc2ccccc12 | active
25 | CO[C@@H]1CN(C)C(=O)c2cc(NC(=O)c3ccccc3F)ccc2OC[C@@H](C)N(CC2CC2)C[C@H]1C | inactive
26 | C[C@H]1CN([C@@H](C)CO)C(=O)c2ccccc2-c2ccccc2CO[C@@H]1CN(C)C(=O)CCN(C)C | inactive
27 | CN(C)C(=O)C[C@H]1C=C[C@@H](NC(=O)C2CCC2)[C@@H](CO)O1 | inactive
28 | C[C@@H]1CN([C@H](C)CO)C(=O)c2cc(-c3ccc(C#N)cc3)cnc2O[C@@H]1CN(C)CC1CC1 | inactive
29 | O=C(CCN1CCCCC1)N[C@@H]1C=C[C@@H](CC(=O)N2CCC(Cc3ccccc3)CC2)O[C@H]1CO | inactive
30 | C[C@H]1CN([C@@H](C)CO)S(=O)(=O)c2ccc(-c3cccc(F)c3)cc2O[C@@H]1CN(C)C | inactive
31 | CCCN(C)C[C@H]1Oc2ncc(C#CC3CCCCC3)cc2C(=O)N([C@H](C)CO)C[C@@H]1C | inactive
32 | C[C@@H](O)C#Cc1cnc2c(c1)C(=O)N([C@@H](C)CO)C[C@H](C)[C@@H](CN(C)CC1CCCCC1)O2 | inactive
33 | CC(C)C#Cc1ccc2c(c1)O[C@@H](CN(C)CC1CCOCC1)[C@H](C)CN([C@H](C)CO)S2(=O)=O | inactive
34 | COc1cccc(S(=O)(=O)N[C@H]2C=C[C@H](CC(=O)NC3Cc4ccccc4C3)O[C@@H]2CO)c1 | inactive
35 | C[C@@H]1CN([C@@H](C)CO)C(=O)Cc2cc(NC(=O)CCC(F)(F)F)ccc2O[C@@H]1CN(C)C(=O)Nc1cccc2ccccc12 | inactive
36 | Cc1cc(C)c(OCC(=O)Nc2cccnc2)c(Br)c1 | inactive
37 | COc1ccccc1-c1ccc2c(c1)O[C@H](CN(C)C(=O)c1cccnc1)[C@H](C)CN([C@@H](C)CO)S2(=O)=O | inactive
38 | COC(=O)C[C@H]1CC[C@H](NC(=O)c2ccccc2)[C@@H](CO)O1 | inactive
39 | COc1ccccc1S(=O)(=O)N[C@@H]1C=C[C@H](CC(=O)N2CCOCC2)O[C@@H]1CO | inactive
40 | CCCN(C)C[C@@H]1Oc2cc(-c3ccc(C)cc3)ccc2S(=O)(=O)N([C@@H](C)CO)C[C@H]1C | inactive
41 | Cc1ccccc1-c1ccc2c(c1)O[C@H](CN(C)C)[C@@H](C)CN([C@H](C)CO)S2(=O)=O | inactive
42 | C[C@@H]1CN([C@@H](C)CO)C(=O)c2cc(Br)cnc2O[C@@H]1CN(C)C(=O)C1CCCCC1 | inactive
43 | C[C@H](CO)N1C[C@H](C)[C@H](CN(C)C(=O)Nc2ccc(F)cc2)Oc2ccc(NC(=O)Cc3cn(C)c4ccccc34)cc2CC1=O | active
44 | C[C@H]1CN([C@@H](C)CO)C(=O)c2cc(-c3ccc(C#N)cc3)cnc2O[C@@H]1CN(C)Cc1ccncc1 | active

Row | Compound | outcome
45 | O=C(C[C@H]1CC[C@@H](NC(=O)Cc2ccccn2)[C@H](CO)O1)NCCc1ccccc1 | inactive
46 | COC(=O)C[C@@H]1C[C@H]2c3cc(NC(=O)NC4CCCC4)ccc3O[C@H]2[C@H](CO)O1 | inactive
47 | C[C@@H]1CN([C@H](C)CO)C(=O)c2cc(C3=CCCC3)cnc2O[C@H]1CN(C)C | inactive
48 | CN(C)C(=O)C[C@H]1C[C@@H]2c3cc(NC(=O)CC4CC4)ccc3O[C@@H]2[C@@H](CO)O1 | inactive
49 | CC(=O)Nc1sccc1C(=O)NCc1ccco1 | inactive
50 | C[C@H](CO)N1C[C@H](C)[C@H](CN(C)C(=O)Nc2ccccc2)Oc2ccc(NC(=O)CCN3CCOCC3)cc2CC1=O | inactive
51 | CCCN(C)C[C@@H]1OCc2cnnn2CCCC(=O)N([C@H](C)CO)C[C@@H]1C | inactive
52 | O=C(C[C@H]1CC[C@@H](NC(=O)c2ccncc2)[C@@H](CO)O1)NCC1CC1 | inactive
53 | CN(C)c1ccc2c(c1)[C@@H]1C[C@@H](CC(=O)NCc3ccccn3)O[C@H](CO)[C@@H]1O2 | inactive
54 | COc1cccc(-c2cnc3c(c2)C(=O)N([C@@H](C)CO)C[C@@H](C)[C@@H](CN(C)Cc2ccc(C(=O)O)cc2)O3)c1 | inactive
55 | O=C(CN1CCCC1)Nc1sc2c(c1C(=O)Nc1ccccc1)CCCC2 | inactive
56 | CC(=O)N[C@@H]1C=C[C@H](CC(=O)NCC2CCCCC2)O[C@H]1CO | inactive
57 | CCC(=O)N(C)C[C@H]1Oc2cc(/C=C/c3ccccc3)ccc2S(=O)(=O)N([C@H](C)CO)C[C@H]1C | inactive
58 | CCCN(C)C[C@@H]1Oc2ncc(C#CC3CC3)cc2C(=O)N([C@H](C)CO)C[C@H]1C | inactive
59 | CCCN(C)C[C@H]1Oc2cc(-c3ccc(C)cc3)ccc2S(=O)(=O)N([C@H](C)CO)C[C@H]1C | inactive
60 | C[C@H](CO)N1C[C@H](C)[C@@H](CN(C)Cc2cccnc2)Oc2ncc(/C=C/c3ccccc3)cc2C1=O | inactive
61 | O=C(C[C@@H]1C=C[C@H](NC(=O)Nc2ccccc2F)[C@H](CO)O1)NCc1ccc(F)cc1 | inactive
62 | c1ccc2[nH]c(CSc3nc4ccccc4[nH]3)nc2c1 | inactive
63 | C[C@@H]1CN([C@H](C)CO)C(=O)c2cc(-c3cccc(F)c3)cnc2O[C@@H]1CN(C)C | inactive
64 | COc1ccc(CN(C)C[C@@H]2Oc3ccc(NC(=O)Nc4ccc(OC)cc4)cc3CC(=O)N([C@H](C)CO)C[C@H]2C)cc1 | inactive
65 | COCC#Cc1ccc2c(c1)O[C@H](CN(C)CC1CC1)[C@H](C)CN([C@H](C)CO)S2(=O)=O | inactive
66 | COc1ccc(CNC(=O)C[C@@H]2C=C[C@@H](NC(=O)c3ccc4c(c3)OCO4)[C@@H](CO)O2)cc1 | inactive

Row | Compound | outcome
67 | CCCNC(=O)C[C@@H]1C[C@@H]2c3cc(N(C)C)ccc3O[C@@H]2[C@H](CO)O1 | inactive
68 | CNC[C@@H]1Oc2cc(C#Cc3ccc(F)cc3)ccc2S(=O)(=O)N([C@@H](C)CO)C[C@H]1C | inactive
69 | O=C(C[C@@H]1C[C@@H]2c3cc(NS(=O)(=O)c4ccc(F)cc4)ccc3O[C@@H]2[C@@H](CO)O1)N1CCOCC1 | inactive
70 | C[C@@H]1CN([C@H](C)CO)C(=O)c2cc(C#CCC3CCCC3)cnc2O[C@H]1CN(C)C(=O)c1cnccn1 | inactive
71 | CC(C)C#Cc1cnc2c(c1)C(=O)N([C@H](C)CO)C[C@@H](C)[C@H](CN(C)Cc1ccccc1)O2 | inactive
72 | O=C(O)/C(=C/C(=O)c1ccc(F)cc1)Nc1ccc2[nH]c(=O)[nH]c2c1 | inactive
73 | O=C(C[C@@H]1C=C[C@@H](NC(=O)c2cccnc2)[C@H](CO)O1)NCCN1CCCCC1 | inactive
74 | O=C(C[C@H]1CC[C@@H](NC(=O)Nc2cc(F)ccc2F)[C@@H](CO)O1)NCc1ccncn1 | inactive
75 | O=C(C[C@@H]1CC[C@H](NC(=O)Nc2cc(F)ccc2F)[C@H](CO)O1)NCc1ccncn1 | inactive
76 | O=C(NCC[C@H]1CC[C@@H](NC(=O)C2CCCCC2)[C@@H](CO)O1)c1ccc(F)cc1 | inactive
77 | C[C@@H]1CN([C@@H](C)CO)C(=O)Cc2cc(NC(=O)Cc3ccccc3)ccc2O[C@H]1CN(C)Cc1ccc(C(=O)O)cc1 | active
78 | CC(C)CC#Cc1cnc2c(c1)C(=O)N([C@@H](C)CO)C[C@H](C)[C@@H](CN(C)C(=O)c1cccc(F)c1)O2 | inactive
79 | O=C(C[C@@H]1C=C[C@H](NC(=O)CN2CCOCC2)[C@@H](CO)O1)NCc1cccc(F)c1 | inactive
80 | O=C(OCCN1CCCCC1)c1cccc(COc2ccc3ccccc3c2)c1 | inactive
81 | C[C@@H]1CN([C@H](C)CO)C(=O)c2cc(C#Cc3cccc(F)c3)cnc2O[C@H]1CN(C)Cc1ccccn1 | inactive
82 | C[C@@H]1CN([C@H](C)CO)C(=O)c2ccccc2-c2ccccc2CO[C@@H]1CN(C)S(=O)(=O)CC(F)(F)F | inactive
83 | CC(C)NC(=O)N(C)C[C@H]1Oc2cc(-c3cncnc3)ccc2S(=O)(=O)N([C@@H](C)CO)C[C@H]1C | inactive
84 | C[C@@H]1CN([C@H](C)CO)S(=O)(=O)c2ccc(-c3cccc(C#N)c3)cc2O[C@@H]1CN(C)C(=O)Nc1ccccc1F | active
85 | Cc1c(NC(=O)/C(C#N)=C/c2ccccc2Cl)c(=O)n(-c2ccccc2)n1C | active
